Source: PubChem BioAssay
DUSP3 inh: blocks the human dual specificity phosphatase VHR1 | P51452 | recombinant VHR phosphatase, colorimetric substrate read-out | inhibition, % at 20 µM | 0.7% of 50,000 active | AID 1992; in the data active = inhibition above about 60%
Target sequence (P51452 whole entry, looked up): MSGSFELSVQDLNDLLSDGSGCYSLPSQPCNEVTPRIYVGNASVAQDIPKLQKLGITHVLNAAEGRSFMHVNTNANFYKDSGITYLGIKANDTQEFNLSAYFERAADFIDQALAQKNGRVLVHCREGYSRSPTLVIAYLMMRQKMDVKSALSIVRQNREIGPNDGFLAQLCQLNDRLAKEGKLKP
The depositor's hits bear a star. The sample as a whole holds a higher share of hits than the screen did.

SMILES	DUSP3 inh
CC1=C(C(=O)OCc2ccccc2)C(c2ccc([N+](=O)[O-])cc2)CC(=O)N1 (stereo not given)	-9
N#C/C(=C\c1ccccc1)C(=O)Nc1ccc([N+](=O)[O-])cc1C(=O)c1ccccc1	10
CC(=O)c1ccc(NC(=O)c2c(-c3ccccc3)noc2C)cc1	-14
COc1ccccc1N1CCN(C(=O)c2sc3cc(C)ccc3c2Cl)CC1	-35
O=c1oc2cc(OCc3ccc(Br)cc3)ccc2c2ccccc12	3
CCOc1cc(C=C2C(=O)NC(=O)NC2=O)ccc1OCc1ccccc1	6
Nc1cccc(-c2cc(C(=O)O)c3ccccc3n2)c1	0
Cc1ccc(N=Cc2c(O)n(-c3ccc(F)cc3)c(=O)[nH]c2=O)cc1	-14
O=C(c1sc2cc(F)ccc2c1Cl)N1CCCCC1	-50
COc1ccc(N2C(=O)/C(=C/c3cc(C)n(-c4ccccc4)c3C)C(=O)NC2=S)cc1	89
O=C1NC(=S)N(c2cccc(Br)c2)C(=O)/C1=C/C=C/c1ccccc1	69*
CCOC(=O)C1=NNC2C(=O)N(c3ccc(Cl)cc3Cl)C(=O)C12 (stereo not given)	116*
CCOC(=O)c1c(NC(=S)Nc2ccccc2)sc2c1CCCCC2	-7
CCOc1cc(/C=C2\SC(N3CCN(C4=NC(=O)/C(=C\c5ccc(O)c(OCC)c5)S4)CC3)=NC2=O)ccc1O	88*
Cc1ccc(C)n1-c1ccc(SCC(=O)O)cc1	91*
CCOC(=O)C1=NNC(C(=O)OCC)(C(=O)OCC)C1c1ccccc1 (stereo not given)	101*
O=C(c1cc2nc(-c3ccc([N+](=O)[O-])cc3)cc(C(F)(F)F)n2n1)N1CCOCC1	-40
O=C1CCCC2=C1C(c1ccc(F)cc1)Nc1ccc(C(=O)c3ccccc3)cc1N2 (stereo not given)	35
Cc1cc(C=O)c(C)n1-c1ccc([N+](=O)[O-])cc1	6
CCC(C)c1ccc(OCCOc2c(Cl)cc(/C=N/n3cnnc3)cc2OC)cc1 (stereo not given)	-2
COc1ccc(N2Cc3ccc(C(=O)NN)cc3C2)cc1	94*
Cc1cccc(N2C(=O)NC(=O)/C(=C/c3ccc(Br)o3)C2=O)c1	30
Cc1ccc(S(=O)(=O)/N=C2\C=CC(=O)C=C2Cl)cc1	60
CCOc1ccccc1NC(=O)c1c(N)sc2c1CCCCC2	75*
Cc1ccc(-c2csc(N)c2C(=O)OC(C)C)cc1	52
SMILES	DUSP3 inh
Nc1ccc(Oc2ccc(N)c(N)c2)cc1N	75*
Cc1c(C=O)c2ccccc2n1Cc1ccccc1Cl	-4
CCOc1ccc(C(=O)Nc2ccc(N3CCOCC3)c(Cl)c2)cc1Cl	-11
CCOc1ccccc1NC(=O)c1c(NC(=O)Cc2ccc(OC)cc2)sc2c1CCC(C)C2 (stereo not given)	8
COc1cc(/C=N/n2cnnc2)ccc1OCCOc1ccc(C(C)(C)C)cc1	-1
CCCOc1cccc(C(=O)Nc2cccc(C(=O)Nc3ccccc3C(=O)O)c2)c1	-12
Cc1ccc(C2Nc3ccc(C(=O)c4ccccc4)cc3NC3=C2C(=O)CC(C)(C)C3)o1 (stereo not given)	-5
COc1cc(/C=N/NC(=O)c2cccnc2)cc(OC)c1O	118
COCCCNC(=S)Nc1ccc(Cl)cc1Cl	-5
CCN1C(=O)/C(=C\c2cc(Cl)c(OCc3ccccc3)c(OC)c2)SC1=S	3
COc1cccc(-n2c(C=C3C(=O)Nc4ccc(Br)cc43)nc3ccccc3c2=O)c1	-5
CCN(CC)S(=O)(=O)c1ccc(Cl)c(C(=O)Nc2ccccc2C(=O)O)c1	-8
Cc1ccc(N2C(=O)CC(NCCc3cccc(F)c3)C2=O)cc1 (stereo not given)	-16
O=C1C=CC(=O)C(/C(=C/NCc2ccccc2)[N+](=O)[O-])=C1	86*
CC1=NN(c2ccccc2)C(=O)/C1=C/c1cccn1-c1ccc([N+](=O)[O-])cc1	-22
COc1cc(C(=O)NN2C(=O)/C(=C/c3ccccc3)SC2=S)ccc1O	-19
Cc1nn(C2CCCCC2)c(N)c1C#N	4
O=C(O)C1C2CC/C=C\CC/C=C/CCC21 (stereo not given)	18
Cc1cc(C(=O)Nc2ccc(I)cc2C(=O)O)ccc1[N+](=O)[O-]	-4
CC/C(=C/c1ccc(O)c(OC)c1)[N+](=O)[O-]	-27
Cc1nc2ncccn2c1-c1csc(Nc2cccc(O)c2)n1	61
CCOc1ccccc1NC(=O)c1c(NC(=O)Cc2ccccc2)sc2c1CCCCC2	-23
CC1(C)Cc2c(sc3nc(SCc4ccc(Cl)cc4)n(Cc4ccccc4)c(=O)c23)CO1	-10
O=C1c2ccccc2/C(=N/N=C/C=C/c2ccco2)C1C(=O)C(c1ccccc1)c1ccccc1 (stereo not given)	88*
COc1ccc(Nc2nc(-c3ccc4ccccc4c3)cs2)cc1	-23
SMILES	DUSP3 inh
COC(=O)C1=NNC2C(=O)N(c3cccc(C(F)(F)F)c3)C(=O)C12 (stereo not given)	-38
CCOc1ccccc1NC(=O)c1c(NC(=O)c2cccc(F)c2)sc2c1CCC(C)C2 (stereo not given)	116*
COc1cccc2c1NC(c1ccccc1Cl)C1CC=CC21 (stereo not given)	-3
COc1ccc2oc(=O)c(C(=O)N3CCN(C)CC3)cc2c1	34
COc1ccc(/C=C/C(=O)c2cccc(Br)c2)cc1	6
CCn1c(O)c(N=NC(=O)c2ccccc2Cl)c2ccccc21	-10
NC(=O)c1ccccc1NC(=O)Cc1ccc(Cl)cc1	6
O=C1CC2c3ccccc3C1C1C(=O)N(c3ccccc3)C(=O)C21 (stereo not given)	108
O=C(O)CN1C(=O)/C(=C\c2ccccc2Sc2ccc(Cl)cc2)SC1=S	-7
CC1=C(C(=O)OC(C)C)C(c2ccccc2F)CC(=O)N1 (stereo not given)	118*
CCOC(=O)c1c(N)sc2c1CCN(Cc1ccccc1)C2	96*
CCCOC(=O)c1ccc(NC(=O)/C=C\C(=O)O)cc1	6
CCOc1ccc(NC(=O)CC2S/C(=N\N=C(/C)c3ccc(Cl)cc3)NC2=O)cc1 (stereo not given)	-1
COC(=O)c1nnn(-c2cc3nccnc3cc2F)c1C(=O)OC	-11
COC(=O)c1ccc(C2CC(=O)NC(C)=C2C(=O)OCc2ccccc2)cc1 (stereo not given)	-11
